# In the library only some 1.1% were active in any assay of this set; here they are far more common.
# RecA intein inh: Mtb RecA intein splicing inhibition; inhibition, % (test concentration not listed); AID 2221; cell-free RecA intein splicing, fluorescence; 290,000 compounds, 0.75% hits; in the data active = inhibition above about 30%;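 also: 0% = vehicle wells and 100% = reference inhibitor control wells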
# Target sequence (P9WHJ3 whole entry, looked up): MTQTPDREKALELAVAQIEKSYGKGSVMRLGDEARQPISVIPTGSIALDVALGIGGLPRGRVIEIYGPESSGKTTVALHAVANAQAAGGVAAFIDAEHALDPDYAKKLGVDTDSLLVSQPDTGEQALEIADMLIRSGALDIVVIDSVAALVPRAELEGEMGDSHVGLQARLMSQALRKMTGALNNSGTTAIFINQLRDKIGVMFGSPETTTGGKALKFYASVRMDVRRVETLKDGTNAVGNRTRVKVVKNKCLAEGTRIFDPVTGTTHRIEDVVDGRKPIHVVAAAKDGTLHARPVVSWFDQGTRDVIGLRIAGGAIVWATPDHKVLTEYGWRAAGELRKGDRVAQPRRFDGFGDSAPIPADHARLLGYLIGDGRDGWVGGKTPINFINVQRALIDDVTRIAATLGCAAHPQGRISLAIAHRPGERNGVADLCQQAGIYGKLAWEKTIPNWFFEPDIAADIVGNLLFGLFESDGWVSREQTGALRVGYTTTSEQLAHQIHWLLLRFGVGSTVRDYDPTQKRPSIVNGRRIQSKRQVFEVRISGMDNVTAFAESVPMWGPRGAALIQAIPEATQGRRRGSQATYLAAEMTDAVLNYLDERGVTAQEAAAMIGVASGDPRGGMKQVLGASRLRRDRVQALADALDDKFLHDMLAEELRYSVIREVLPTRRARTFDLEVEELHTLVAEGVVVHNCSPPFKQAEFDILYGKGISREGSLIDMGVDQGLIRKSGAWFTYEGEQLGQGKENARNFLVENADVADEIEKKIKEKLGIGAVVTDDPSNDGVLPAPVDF
# Mtb UGM inh: blocks M. tuberculosis UGM enzyme. purified UGM, fluorescence polarization probe displacement. inhibition, % at 10 µM. 320,000 compounds, 0.06% hits; in the data active = inhibition above about 10%, passing the limit was not always enough
# Rv3671c protease: inhibits the M. tuberculosis serine protease Rv3671c | inhibition, % at 5.96 µM | 320,000 compounds, 0.048% hits | P9WHR9 | AID 2606; in the data active = inhibition above about 38%;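 also: extracellular domain of Rv3671c used as enzyme; 0% = enzyme with DMSO and 100% = no enzyme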
# Mtb bLac sens: beta-lactam sensitization of Mtb H37Rv. M. tuberculosis H37Rv growth with meropenem, percent inhibition. 330,000 compounds, 0.27% hits. inhibition, % at 25 µM; call rule not given here;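 also: growth measured after seven days incubation then overnight dye step; 0% = bacteria only wells and 100% = bacteria with antibiotic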
# PriA SSB inh: K. pneumoniae PriA-SSBct interaction inhibition. AlphaScreen SSBct-PriA binding, biotinylated peptide. inhibition, % at 33 µM. 430,000 compounds, 0.6% hits; in the data active = inhibition mostly above about 37%, no sharp cut-off; inactive = mostly below about 20%;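 also: plate controls were negative control peptide for no effect and reference peptide for full effect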
# Numbers without * were called inactive; ? = inconclusive; nt = no result given; ! = a repeat was not active.
SMILES,RecA intein inh,Mtb UGM inh,Rv3671c protease,Mtb bLac sens,PriA SSB inh
O=C(NCCc1ccccc1)C(=O)NCC1OCCN1S(=O)(=O)c1ccc2c(c1)OCCO2 (stereo unspecified),5.0,0.4,-10.8,-4.2,-4.2
O=C(Nc1nc(-c2ccccn2)cs1)C1CCCCN1S(=O)(=O)c1cccs1 (stereo unspecified),nt,nt,nt,nt,104.0*
Nc1ccc(N=Nc2ccccc2)cc1,-1.5,-2.3,6.3,74.1,48.6
COc1ccnc(CSC(N)=Nc2ccccc2OC)c1,-1.3,-1.8,-15.7,-5.7,40.4*
Cc1ccc(S(=O)(=O)N(C(=O)c2ccncc2)c2ccc3oc4c(c3c2)CCCC4)cc1[N+](=O)[O-],-1.7,-0.2,-59.5,-2.0,6.3
O=C1C2CCCCC2C(=O)N1c1ccc(NC2CCN(Cc3ccccc3)CC2)c([N+](=O)[O-])c1 (stereo unspecified),-5.7,-0.6,7.5,3.6,31.2
CCC(=O)N(C1=C(NC(C)C)C(=O)c2ccccc2C1=O)C(C)C,15.3,0.7,-35.0,-1.7,8.6
CCNC(=S)NCc1ccc2[nH]c(C)cc2c1,-2.2,-0.9,5.4,2.9,63.0*
O=C(NC1CCCC1)c1csc(Nc2ccccc2)n1,nt,nt,nt,nt,-4.0
Fc1ccc2[nH]c3c(Cl)ncnc3c2c1,1.7,-0.9,-0.8,-3.3,-15.0
Nc1nc(-c2ccccn2)cs1,nt,nt,nt,nt,94.0*
c1ccc(Nc2cccc(Nc3ccccc3)c2)cc1,11.4,0.4,8.5,11.9,66.0*
O=C(O)c1cc(Br)ccn1,-2.5,0.2,0.2,-9.7,99.7*
CSC(=NNC(N)=O)c1ccccc1,nt,nt,nt,nt,-10.0
O=C1C2C3CCC(C3)C2C(=O)N1c1ccc(OS(=O)(=O)c2ccccc2)cc1 (stereo unspecified),-0.8,4.1,9.6,-8.4,-12.9
O=C(Oc1c(CN2CCOCC2)cc(Cl)c2cccnc12)c1ccco1,nt,nt,nt,nt,101.0*
Cc1ccc2nc3sc(Nc4ccccc4C)nn3c(=O)c2c1,nt,nt,nt,nt,-13.0
O=S(=O)(NCc1ccc(C(O)c2cccs2)s1)C1CC1 (stereo unspecified),nt,nt,nt,nt,0.0
COc1ccc(S(=O)(=O)N(CC(C)C)C2CCS(=O)(=O)C2)cc1OC (stereo unspecified),5.4,2.7,8.3,-2.9,38.3*
Cc1ccccc1CS(=O)(=O)c1nnc([C@H](CC(C)C)NC(=O)OC(C)(C)C)o1,52.3*,-0.4,2.0,?,-11.6
Nc1c(-c2ccccc2)cnn1-c1cccc(Cl)c1,4.1,-1.3,-5.6,2.5,-5.4
COc1cc(C=NNC(=O)CC#N)ccc1OC/C=C/c1ccccc1,nt,nt,nt,nt,67.7*
CCCCOc1ccc(C2C3CN(C(=O)OCC)CC=C3C(C#N)=C(N)C2(C#N)C#N)cc1OC (stereo unspecified),32.6*,0.7,0.0,36.6,8.7
Cc1cc([N+](=O)[O-])c(NCCCO)c([N+](=O)[O-])c1,nt,nt,nt,nt,24.2
Cc1ccc(S(=O)(=O)CCc2nnc(NC(=O)c3cnccn3)s2)cc1,nt,4.3,5.4,-5.4,4.6
SMILES,RecA intein inh,Mtb UGM inh,Rv3671c protease,Mtb bLac sens,PriA SSB inh
O=C(Cc1cccs1)Nc1cccc(-c2ccc3nnc(-c4cccnc4)n3n2)c1,nt,nt,nt,nt,-18.0
CC(=O)Nc1ccccc1OCc1nnc(-c2ccccc2)o1,nt,nt,nt,nt,-1.0
O=C(c1ccc(Cn2ccnc2)cc1)N1CCCC[C@H](c2ccc(F)cc2)C1,nt,nt,nt,nt,32.0*
c1ccc(Nc2nc(-c3ccccn3)cs2)nc1,nt,nt,nt,nt,150.5*
COc1ccc(/C=C/C(=O)Oc2ccc(C=NNC(=O)c3ccncc3)cc2)cc1,nt,nt,nt,nt,-1.2
CCOC(=O)c1ccc(COC(=O)c2ccc3c(c2)-c2ccccc2C3=O)cc1,1.9,-0.2,2.2,9.0,-7.2
Cc1cc(N=Nc2ccc(Cl)cc2)cc(CN2CCCC2)c1O,9.4,-0.8,8.8,-0.2,72.0*
COc1ccc(-n2c(O)c(C=Nn3cnnc3)c3ccccc3c2=O)cc1,nt,nt,nt,nt,19.1
CNC(=O)Cc1ccc(-n2c(=O)c3ccccc3n(CC(=O)Nc3ccc(F)cc3)c2=O)cc1,nt,nt,nt,nt,3.0
Cc1ccc(NC(=S)NN=C2CCCCC2C)cc1 (stereo unspecified),nt,nt,nt,nt,31.5
Cc1nn(-c2ccccc2)c2c1C(c1ccc([N+](=O)[O-])cc1)C(C#N)=C(N)O2 (stereo unspecified),-2.4,0.3,0.3,-0.9,28.2
O=C(CSc1ncnc2sc3c(c12)CCC3)Nc1nc(-c2ccccc2)ns1,nt,nt,nt,nt,-22.0
O=c1oc2cc(S(=O)(=O)N3CCOCC3)ccc2n1Cc1ccc([N+](=O)[O-])cc1,nt,nt,nt,nt,48.0*
CCc1ccccc1NC(=O)N1CCN(c2ccc3nnc(C)n3n2)CC1,nt,nt,nt,nt,-4.0
CN(c1ccccc1)S(=O)(=O)c1ccc(C(=O)Nc2nc(-c3ccccn3)cs2)cc1,nt,nt,nt,nt,52.0*
Cc1cc(C)n(-c2nnc(C)c(=O)[nH]2)n1,-5.5,0.9,-12.8,-3.6,73.5*
CCCCc1ccc(NC(=O)COCC)cc1,-2.0,0.7,-5.2,16.8,-0.2
COc1ccc(CN2C(=O)C(Cc3ccccc3)Nc3ncnc(N4CCOCC4)c32)cc1 (stereo unspecified),0.5,-0.5,-12.6,-6.2,1.8
COc1ccc2nc(-c3ccccn3)[nH]c2c1,3.9,5.6,11.6,3.1,-6.1
O=C(NCC1CCN(S(=O)(=O)c2cccnc2)CC1)c1csc(-c2ccccc2)n1,nt,nt,nt,nt,-4.0
CCN(CC)CCn1c2ccccc2c(=O)c2c(O)ccc(O)c21,nt,nt,nt,nt,53.9*
O=C(Nc1nnc(-c2ccco2)o1)C1CC(=O)N(c2ccccc2)C1 (stereo unspecified),nt,nt,nt,nt,65.0*
Cc1cc(CNC(=O)Nc2ccc3c(c2)OCO3)c(C)o1,nt,nt,nt,nt,39.0*
COc1cc(C(=O)Nc2cccc(Cl)c2Cl)on1,nt,nt,nt,nt,-24.0
NNc1nc(-c2ccccn2)cs1,nt,nt,nt,nt,130.5*
SMILES,RecA intein inh,Mtb UGM inh,Rv3671c protease,Mtb bLac sens,PriA SSB inh
CCN1CCCc2cc(CCNC(=O)c3ccccc3C(F)(F)F)ccc21,nt,nt,nt,nt,59.0*
CCCNC(=O)c1ccc2nc(N)sc2c1,nt,nt,nt,nt,87.3*
CCc1ccc(NC(=O)Nc2c[nH]c3ccccc23)cc1,nt,nt,nt,nt,38.0*
COc1ccc(CC(=O)N(CCn2cccn2)c2nc3c(F)cccc3s2)cc1C,nt,nt,nt,nt,-4.0
COc1ccc(C(O)CNC(=O)C(C)Oc2ccccc2)cc1OC (stereo unspecified),nt,nt,nt,nt,-3.0
O=C(Cc1ccc(Cl)cc1)NC[C@@H](c1ccsc1)N1CCc2ccccc2C1,nt,nt,nt,nt,-9.0
